{"source": "PubChem BioAssay AID624414", "about": "(National Center for Advancing Translational Sciences (NCATS), 2012)", "note": "Among all 410,000 compounds or so, about 480 (0.12%) were called active. The sample holds actives, similar compounds and a random draw of the others, so the mix is not that of the screen. Values without a mark were called inactive. Rule as the data show it: active = activation above about 50%; inconclusive = mostly about 30% to 49%; inactive = weaker than that.", "data": [{"biological_target": "Mucolipin-1 (Homo sapiens) (UniProt Q9GZU1)", "sequence (Q9GZU1 whole entry, looked up)": "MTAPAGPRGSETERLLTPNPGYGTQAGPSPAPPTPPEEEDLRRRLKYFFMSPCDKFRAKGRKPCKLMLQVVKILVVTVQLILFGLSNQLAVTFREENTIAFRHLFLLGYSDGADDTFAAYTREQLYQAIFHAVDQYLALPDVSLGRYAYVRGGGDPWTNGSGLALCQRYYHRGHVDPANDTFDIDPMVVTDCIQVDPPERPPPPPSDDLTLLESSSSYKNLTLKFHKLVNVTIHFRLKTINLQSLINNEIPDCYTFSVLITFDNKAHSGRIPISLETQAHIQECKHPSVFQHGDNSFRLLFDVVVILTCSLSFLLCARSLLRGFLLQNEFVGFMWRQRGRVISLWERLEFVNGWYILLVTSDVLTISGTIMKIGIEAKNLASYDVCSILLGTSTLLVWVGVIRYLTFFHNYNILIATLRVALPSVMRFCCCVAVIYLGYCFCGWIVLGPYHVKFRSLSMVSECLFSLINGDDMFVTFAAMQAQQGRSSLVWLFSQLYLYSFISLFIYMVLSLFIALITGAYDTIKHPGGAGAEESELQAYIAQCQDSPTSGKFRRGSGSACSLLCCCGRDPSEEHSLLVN", "experiment": "qHTS for Agonists of the Human Mucolipin Transient Receptor Potential 1 (TRPML1); also: 0% is about no effect", "conditions": "TRPML1-expressing cells, Ca2+ dye fluorescence, FDSS; active compounds read high", "from_the_text": "Mutations of human Mucolipin transient receptor potential 1 (TRPML1) cause type IV mucolipidosis (ML4), a devastating neurodegenerative disease in young children. […] Currently, there is no treatment for ML4. […] Under physiological conditions, TRPMLs regulate membrane trafficking by transducing information about PI(3,5)P2 levels into changes in juxtaorganellar Ca2+, thereby triggering membrane fusion/fission events in the late endocytic pathways (endolysosomal trafficking). In addition, TRPML1 mediates release of Fe2+ from late endosomes and lysosomes, which is essential for cellular iron metabolism. Thus, impaired ion (Ca2+ and Fe2+) homeostasis underlies lysosomal dysfunction and ML4 phenotypes. In ML4 cells, the problem is twofold. First, defective Ca2+-dependent membrane trafficking due to TRPML1-deficiency causes accumulation of lipids and other bio-materials in the lysosome. The second strike comes from the lysosomal iron overload (due to impairment of TRPML1's Fe2+ conductivity), which converts the accumulated materials into the nondegradable (resistant to lysosomal degradation) lipofuscin (also called aging pigment) in the lysosome. Lipofuscin accumulation dramatically compromises the functions of lysosomes.\nNiemann-Pick type C (NPC) disease is another lysosome storage disease (LSD) with severe neurodegeneration during the childhood. Currently, there is no cure for NPC. […] Thus, TRPML1 is likely to be an essential regulator of lysosome ion homeostasis. We specifically hypothesize that stimulating TRPML1's Fe2+/Ca2+ channel activity in the lysosome using synthetic agonists can alleviate neurodegeneration associated with ML4 or NPC.\nTo this end, a high throughput screen was developed in a miniaturized format to screen against the Molecular Libraries Small Molecule Repository (MLSMR) to find small molecules that act either as inhibitors or agonist against the TRPML1 channel.\nNIH Chemical Genomics Center [NCGC]\nNIH Molecular Libraries Probe Centers Network [MLPCN]\nAssay Submitter (PI): Haoxing Xu, University of Michigan Ann Arbor\nTRPML1-DL cells are dissociated from flasks, counted and, brought up to a density of 500,000 cells per mL of media containing a 1X Tet inducer. Using a Multidrop Combi, 3uL of this cell solution is dispensed to each well of a 1536 TC treated, black, clear bottom hi base plate for a final cell density of 1,500 cells per well. The assay plates are incubated overnight (approximately 16 hours) at 37 degrees C and 5% CO2. Using a Multidrop Combi, 2uL of ABD Ca8 no wash dye plus quencher is added to each well. The assay plates incubate at room temperature in the dark for 45-90 minutes. The assay plate is read on the FDSS using the following protocol: 10 second baseline read, 23nL of compounds and controls are added using 1536 pintool, agonist read for 110 seconds, 1 uL EC80 addition (4uM final 54-4 diluted in media), antagonist read for 110 seconds.", "values": [{"compound": "ClC/C=C/C[n+]1ccccc1Cl", "activation": "0.254%"}, {"compound": "CCOC1=C2CN(S(=O)(=O)c3ccc(C)cc3)[C@H](c3cccs3)C[C@H]2[C@H]2C(=O)N(c3ccccc3)C(=O)[C@H]2C1", "activation": "64.2% (active)"}, {"compound": "Cc1[nH]c2ccccc2c1C(=O)C(=O)N(C)c1ccccc1", "activation": "-0.513%"}, {"compound": "CCCCC(CCCC)c1ccc(C=Nc2ccc(/C=C/c3ccnc4ccccc34)cc2)cc1", "activation": "5.8%"}, {"compound": "Cc1cccc(CN2Cc3cccc4c3[C@H](C=CC4)CC2=S)c1", "activation": "-0.678%"}, {"compound": "c1ccc(Cn2nnc3c(N4CCCCC4)ncnc32)cc1", "activation": "-0.998%"}, {"compound": "NC(=O)c1ccc(NC(=O)COC(=O)c2c3c(nc4ccccc24)/C(=C\\c2ccc4c(c2)OCO4)CCC3)cc1", "activation": "96% (active)"}, {"compound": "CN(C)C1=C2C=CC=CC2/C(=C2/C=Cc3ccccc32)C=C1", "note": "(stereo not drawn)", "activation": "-0.475%"}, {"compound": "COc1ccc(-c2nc(=N)sn2-c2ccccc2)cc1", "activation": "12.5%"}, {"compound": "Cc1ccc(CNC(=O)c2cccc3c2C(=O)c2ccc(N4CCC(C)CC4)cc2S3(=O)=O)cc1", "activation": "66.9% (active)"}, {"compound": "COc1cccc(C(=O)Nc2ccc(-c3cc(C(F)(F)F)nn3-c3ccccc3)cc2)c1", "activation": "3.44%"}, {"compound": "Cc1cc(=O)n(CC(=O)Nc2cccc([N+](=O)[O-])c2)c(-n2nc(C)cc2C)n1", "activation": "1.21%"}, {"compound": "CC1=C(c2ccc(F)cc2)S(=O)(=O)N=C1N1CCC(C(=O)NCCc2ccccc2C)CC1", "activation": "2.54%"}, {"compound": "CNCCCOc1cc2nc(N3CCCN(C)CC3)nc(NC3CCN(C)CC3)c2cc1OC", "activation": "-0.513%"}, {"compound": "Cc1ccc(CCNC(=O)Cn2c(-c3cccs3)cc3cc(F)ccc32)cc1", "activation": "-0.443%"}, {"compound": "COc1cc2nc(Cl)nc(NC3CC3)c2cc1OC", "activation": "-0.998%"}, {"compound": "COc1ccc(C2/C=C\\CN(C(=O)c3ccc(C)cc3)C(Cc3ccccc3)C(=O)N2Cc2ccc(F)cc2)cc1", "note": "(stereo not drawn)", "activation": "0.118%"}, {"compound": "O=C(COC(=O)c1ccccc1OCCOc1ccccc1)Nc1cccc(Br)c1", "activation": "-1.41%"}, {"compound": "CC(=O)c1ccc[n+](C(C)CCC(C)[n+]2cccc(C(C)=O)c2)c1", "note": "(stereo not drawn)", "activation": "-0.159%"}, {"compound": "Nc1ccccc1N", "activation": "-0.412%"}, {"compound": "CN1CCN(/[N+]([O-])=N/Oc2ccc([N+](=O)[O-])cc2[N+](=O)[O-])CC1", "activation": "1.19%"}, {"compound": "Cc1csc(NCC(=O)c2c[nH]c3ccccc23)n1", "activation": "-0.545%"}, {"compound": "OCCNc1ncnc2oc(-c3ccco3)c(-c3ccco3)c12", "activation": "0.995%"}, {"compound": "COc1ccc(/C=C/c2ccnc3ccccc23)cc1OC", "activation": "-0.507%"}, {"compound": "CCOc1ccccc1N(CC)C(=O)c1cc2ccc3cccnc3c2[nH]1", "activation": "1.16%"}, {"compound": "CCOC(=O)c1c(NC(=O)COc2cc(C)ccc2C(C)C)sc(C)c1C", "activation": "1.35%"}, {"compound": "CN(C)c1ccc(/C=C/c2c3ccccc3nc3ccccc23)cc1", "activation": "0.354%"}, {"compound": "COc1ccccc1CN1CCC(CNC(=O)c2cnn(-c3cccc(Cl)c3)c2C2CCN(C(=O)OC(C)(C)C)CC2)CC1", "activation": "1.58%"}, {"compound": "CC1(C)C=Cc2c(ccc(C(=O)/C=C/c3ccccc3)c2O)O1", "activation": "19.2%"}, {"compound": "CC(C)(C)c1ccc(C(=O)C[n+]2cccc3cc(Cl)ccc32)cc1", "activation": "0.444%"}, {"compound": "CC(=O)N1CCN(CC(c2ccccc2)c2ccccc2)CC1", "activation": "-0.726%"}, {"compound": "COc1cc2[nH]c(C)c(CCN3CCN(c4ccccc4)CC3)c2cc1OC", "activation": "-0.545%"}, {"compound": "Clc1cccc[n+]1CCCC[n+]1ccccc1Cl", "activation": "-0.384%"}, {"compound": "O=C1c2ccccc2S(=O)(=O)c2cc(N3CCN(c4ccccn4)CC3)ccc21", "activation": "-0.448%"}, {"compound": "O=C(c1ccc2c(c1)N(Cc1ccccc1F)C(=O)c1ccccc1S2(=O)=O)N1CCOCC1", "activation": "-0.566%"}, {"compound": "COc1ccc(Cn2c(=O)n(-c3ccccc3C)c(=O)c3c4c(sc32)CN(C(C)=O)CC4)cc1", "activation": "-0.696%"}, {"compound": "Nc1c(C(=O)c2cccs2)sc2nsc(SCCN3CCCCC3)c12", "activation": "56.3% (active)"}, {"compound": "Cc1csc[n+]1CCC1CCCCC1", "activation": "0.413%"}, {"compound": "CN(C)c1ccc(/C=C2\\NC(=S)N(Cc3ccccc3)C2=O)cc1", "activation": "66.5% (active)"}, {"compound": "COCC(C)NS(=O)(=O)c1ccc(N2CCCCS2(=O)=O)cc1", "note": "(stereo not drawn)", "activation": "-0.459%"}, {"compound": "CCOc1n[nH]c(-c2ccccc2)n1", "activation": "0%"}, {"compound": "CCN1CCN(c2ccc(/C=C/c3ccnc4ccccc34)cc2)CC1", "activation": "5.01%"}, {"compound": "C=C1C=C(C(F)F)n2ncc(C(=O)NCCc3ccccc3OC)c2N1", "activation": "-1.28%"}, {"compound": "CCc1ccc(CNCc2c(C(=O)O)n(Cc3ccc(F)cc3Cl)c3cc(OC)ccc23)cc1", "activation": "0.807%"}, {"compound": "COc1ccc(C(=O)NCC(c2ccc(N(C)C)cc2)N2CCc3ccccc32)c(OC)c1", "note": "(stereo not drawn)", "activation": "-0.0968%"}, {"compound": "CCCN(CCC)c1nc2c(C)cccn2c(=O)c1/C=C1/SC(=S)N(Cc2ccco2)C1=O", "activation": "17.6%"}, {"compound": "OCC(O)C(O)C(O)C(O)C=Nc1ccc(/C=C/c2ccnc3ccccc23)cc1", "note": "(stereo not drawn)", "activation": "6.02%"}, {"compound": "CCOc1ccc2oc(=O)cc(CN3CCN(C(=O)c4ccc(F)cc4)CC3)c2c1", "activation": "0.651%"}, {"compound": "O=C1C[C@H]2C=CCc3cccc(c32)CN1Cc1ccccc1", "activation": "-0.974%"}, {"compound": "N#Cc1ccc[n+](CC(=O)c2ccc(O)c(O)c2)c1", "activation": "6.5%"}, {"compound": "CCOC1=C2[C@@H](CN(S(=O)(=O)c3ccc(C)cc3)[C@H]2c2ccccc2F)[C@H]2C(=O)N(Cc3ccccc3)C(=O)[C@H]2C1", "activation": "1.29%"}, {"compound": "O=S(=O)(Nc1cccc2cccnc12)c1cccc2cccnc12", "activation": "0.864%"}, {"compound": "Cc1ccccc1NC(=O)Cn1c(=O)n(CC2CCC(C(=O)NCCc3ccccc3)CC2)c(=O)c2ccccc21", "note": "(stereo not drawn)", "activation": "0.124%"}]}]}
